HP1b binding inh: inhibitors of HP1-beta chromodomain binding to methylated histone tails. AID 540317. P83916. actives 0.56% (n = 390,000). Potency, µM (titrated, usually from 114 µM), usual class: inhibitors. AlphaScreen HP1-beta / biotin-H3K9me3 peptide binding; further: nearly all actives have a fitted effect of over 70% in size
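Compound inhibition of the preformed complex between 50 nM HP1-beta and 50 nM biotinylated H3K9me3 peptide was read by AlphaScreen. Buffer was PBS pH 7.4 with 0.01% Tween-20. Incubations ran 30 min at room temperature, with 10 ug/mL donor/acceptor beads.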
JMJD2A Tudor inh: inhibitors of human JMJD2A Tudor domain | AID 504339 | Potency, µM (doses to about 114 µM), most hits filed as inhibitors | AlphaScreen JMJD2A-Tudor / H3K4me3 peptide binding | actives 4.4% (n = 390,000) | O75164; further: nearly all actives have a fitted effect of over 50% in size
Target sequence (O75164 whole entry, looked up, the tested form may be a part): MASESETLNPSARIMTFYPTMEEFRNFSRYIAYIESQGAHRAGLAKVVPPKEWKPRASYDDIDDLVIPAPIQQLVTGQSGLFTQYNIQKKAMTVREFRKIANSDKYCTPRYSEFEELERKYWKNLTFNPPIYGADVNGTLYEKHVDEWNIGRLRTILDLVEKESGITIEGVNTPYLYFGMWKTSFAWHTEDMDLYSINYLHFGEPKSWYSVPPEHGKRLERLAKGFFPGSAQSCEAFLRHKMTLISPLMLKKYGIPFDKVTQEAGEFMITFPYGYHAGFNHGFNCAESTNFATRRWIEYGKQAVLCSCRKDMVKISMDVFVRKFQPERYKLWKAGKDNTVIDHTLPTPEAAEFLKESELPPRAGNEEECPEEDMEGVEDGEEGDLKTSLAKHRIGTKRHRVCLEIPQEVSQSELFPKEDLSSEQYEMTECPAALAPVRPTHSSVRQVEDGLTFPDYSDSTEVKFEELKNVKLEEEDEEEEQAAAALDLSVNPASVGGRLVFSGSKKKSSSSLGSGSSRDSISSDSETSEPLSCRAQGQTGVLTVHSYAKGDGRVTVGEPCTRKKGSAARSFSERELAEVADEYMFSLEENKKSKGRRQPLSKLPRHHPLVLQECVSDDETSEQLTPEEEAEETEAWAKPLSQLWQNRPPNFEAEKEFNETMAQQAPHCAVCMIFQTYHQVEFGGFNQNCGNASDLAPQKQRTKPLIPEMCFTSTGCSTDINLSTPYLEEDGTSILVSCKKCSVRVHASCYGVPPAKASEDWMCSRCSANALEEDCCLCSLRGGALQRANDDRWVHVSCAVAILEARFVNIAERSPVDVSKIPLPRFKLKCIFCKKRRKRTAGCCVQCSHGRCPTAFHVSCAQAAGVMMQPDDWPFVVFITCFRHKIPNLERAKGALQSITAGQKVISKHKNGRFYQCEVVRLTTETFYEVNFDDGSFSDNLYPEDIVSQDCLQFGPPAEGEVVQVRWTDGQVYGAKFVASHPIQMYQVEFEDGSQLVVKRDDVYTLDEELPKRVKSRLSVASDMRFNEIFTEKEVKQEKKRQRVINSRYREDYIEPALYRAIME
G9a inh: G9a (human) methyltransferase inhibition | actives 8.8% (n = 350,000) | G9a H3K9 monomethylation, AlphaScreen, 2 h | Q96KQ7 | AID 504332 | Potency, µM (top dose mostly 102 µM), actives largely listed as inhibitors; further: nearly all actives have a fitted effect of over 75% in size
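AlphaScreen read-out: biotin-H3K9 peptide (500 nM) methylation by 20 nM enzyme with 20 uM SAM, 2 h at room temperature after 15 min compound preincubation; anti-monomethyl H3K9 antibody plus donor/acceptor beads, 10 min dark.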
BAZ2B block: blocks human BAZ2B; Q9UIF8; AlphaScreen BAZ2B-H3K14Ac peptide displacement; Potency, µM (top dose mostly 114 µM), usual class: inhibitors; actives 4.4% (n = 360,000); further: nearly all actives have a fitted effect of over 60% in size
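Multi-concentration screen (max 110 uM) measuring displacement of acetylated histone H3 peptide from BAZ2B by AlphaScreen, using 50 nM protein, 50 nM peptide and 10 ug/mL streptavidin donor plus Ni-chelate acceptor beads.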
GLS inh: blocks human kidney-isoform glutaminase activity | O94925 | GLS enzymatic activity, qHTS titration | Potency, µM (series often up to 45.5 µM), actives largely listed as inhibitors | actives 0.21% (n = 410,000)
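Enzyme dispensed in phosphate buffer (45 mM, pH 8.2, 0.02% Tween-20), compounds pinned in, then 1 mM L-glutamine solution and the glutamate oxidase–HRP–Amplex Red mix added; fluorescence read immediately and again after 30 min at room temperature.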
Hits are given with their value; - = inactive; ? = inconclusive; . = not tested or not shown; ! = not active in a repeat; [ ] = dose if it differs, or a comment. Only some compounds are listed: those with a hit (about 10% of all), similar ones and a draw of the others. The call rests on the fitted dose curve; in most records, active means well fitted curve in the direction sought with a large enough effect; inconclusive means small, poorly fitted or top-dose-only effect, or another doubt; inactive means no such curve, though single readings can be large; an effect the other way counts as inactive or inconclusive.

SMILES | HP1b binding inh | JMJD2A Tudor inh | G9a inh | BAZ2B block | GLS inh
COc1ccc(N2CCN(C(=O)CCc3ccc(S(=O)(=O)NCC(C)C)cc3)CC2)cc1 | - | - | 7.1µM | - | -
CCOc1cc(CN2CCN(S(=O)(=O)Cc3ccccc3)CC2)ccc1OC | - | - | - | - | -
COc1ccc(S(=O)(=O)N2CCC[C@H]2C(=O)N2CCC[C@H]2C(=O)N[C@@H](C)c2ccccc2)cc1C | . | . | . | . | -
O=C1c2ccccc2NC(c2cn[nH]c2-c2ccccc2)N1O (stereo not given) | - | - | ? | - | -
O=C(O)C1CCc2nc(NCc3ccccc3)nc(NCc3ccccc3)c2C1 (stereo not given) | - | - | . | . | -
CCOc1ccc(NC2c3ccccc3C(=O)N2Cc2ccco2)cc1 (stereo not given) | ? | 45µM | 45µM | 50µM | -
CCOC(=O)c1cc(S(=O)(=O)Nc2ccccc2)[nH]n1 | - | ? | 10µM | 79.4µM | -
CC(C)NC(=O)c1ccc2c(c1)N(Cc1ccccc1)C(=O)C(C)(C)O2 | - | - | - | - | -
CC1CC(C)CN(CCOc2cccc(Cl)c2Cl)C1 (stereo not given) | ? | 79.4µM | 12.6µM | ? | -
Nc1n[nH]c(N)c1N=Nc1ccc(Cl)cc1Cl | - | 32µM | ? | 32µM | -
Cc1ccc(-n2c(=O)c3c4c(sc3n(Cc3ccccc3C)c2=O)CCC4)cc1C | - | - | - | - | -
COc1ccc(-c2ccc(/C=C3\C(=O)N(c4ccccc4)N=C3c3ccccc3)o2)c([N+](=O)[O-])c1 | 3.5µM | ? | 7.1µM | 8.9µM | -
O=C(Nc1ccccn1)c1ccc2ccccc2c1O | - | - | 31.6µM | - | -
O=C(N/N=C/c1ccc(N2CCCC2)c([N+](=O)[O-])c1)c1cccnc1 | - | - | ? | ? | -
CCC(CC)=NNc1cccc([N+](=O)[O-])c1 | - | - | ? | ? | -
O=C(CCCSc1nc2ccccc2s1)NCc1ccco1 | - | - | 79µM | - | -
Cc1ccc(S(=O)(=O)c2c(CO)c(-c3ccccc3)nn2C)cc1 | - | - | - | - | -
CC1CCC(C(=O)NC(C(=O)OCC(=O)c2ccc(Br)cc2)C(C)C)CC1 (stereo not given) | - | - | - | - | -
COc1ccc(CN2CCN(C(=O)c3ccco3)CC2)cc1 | - | - | - | - | -
CC(=O)N/C(=C\c1ccc2c(c1)OCO2)C(=O)NC(C(=O)O)c1ccccc1 (stereo not given) | - | - | 89.1µM | - | -
COC(=O)c1[nH]c2ccc(C)cc2c1NC(=O)Nc1ccc(OC)cc1 | - | -[11.4 µM] | 45µM | - | -
COc1ccc(CCN2CCCC(CN(C)Cc3cc(Cl)c(O)c(OC)c3)C2)cc1 (stereo not given) | - | - | 71µM | - | -
Cc1c(C)n(C)c2ccc(C(=O)NCCCN3CCCC3)cc12 | - | ? | 50µM | ? | -
O=C(Cc1nc2ccccc2[nH]1)c1ccc(Br)cc1 | - | - | 45µM | - | -
CNc1ccccc(C(=O)/C=C/c2ccccc2OC)c1=O | - | ? | 4.47µM | 50.1µM | -
SMILES | HP1b binding inh | JMJD2A Tudor inh | G9a inh | BAZ2B block | GLS inh
CC1CCCCN1c1csc2ccc(F)cc2c1=O (stereo not given) | - | - | ? | - | -
COc1ccc(/C=C/C(=O)Nc2ccc(Cl)c(Cl)c2)cc1 | - | - | - | - | -
CN(C)CCCN(C(=O)c1ccc(S(=O)(=O)N2CCc3ccccc32)cc1)c1nc2ccc(Cl)cc2s1 | ? | ? | ? | ? | -
CCCn1c2ccccc2c2cnn(CC(=O)NCCCN3C(C)CCCC3C)c(=O)c21 (stereo not given) | - | - | - | - | -
Cn1cccc1-c1cc(C(=O)N/N=C/c2ccc(Cl)cc2)[nH]n1 | - | ? | - | 50.1µM | -
CC(C)Oc1ccc(OCCNC2CCCC2)cc1 | ? | 3.55µM | ? | ? | -
CCNCCNC(=O)c1c(O)c2ccccc2n(CC)c1=O | - | - | 11.2µM | - | -
c1cncc(Nc2c3ccccc3nc3ccccc23)c1 | - | - | ? | - | -
Nc1ccnc2c1ncn2[C@@H]1O[C@H](CO)[C@@H](O)[C@H]1O | . | . | - | . | .
COc1cc(-c2nc(C(N)=O)c3c(n2)n(-c2cccc(C)c2)c(=O)n3C)cc(OC)c1OC | - | - | - | - | -
CN(CC(=O)Nc1c(Cl)cccc1Cl)C(=O)CCc1nc2sc3c(c2c(=O)[nH]1)CCCC3 | - | - | -[0.501 µM] | ? | -
CCOC(=O)c1c2c3c(cccc3[nH]c1=O)C(=O)c1ccccc1-2 | - | - | 56.2µM | - | -
O=C(c1ccc(Cl)c(S(=O)(=O)N2CCCCC2)c1)N1CCCC(C(F)(F)F)C1 (stereo not given) | - | - | - | - | -
CCCC[C@@H]1Cc2[nH][nH]c(=O)c2[C@H](c2ccc(C(C)C)cc2)O1 | . | . | . | . | -
COc1ccc(CN(Cc2ccc(C(=O)O)cc2)C(=S)Nc2cccc(C)c2)cc1OC | - | - | ? | - | -
COc1ccc(C(=O)COC(=O)c2ccccc2NS(=O)(=O)c2ccc(O)c([N+](=O)[O-])c2)cc1 | - | ? | ? | 56.2µM | -
Oc1ccc(O)c(/C(=N/Nc2ccccc2)c2ccccc2)c1 | . | . | 1.3µM | 45µM | .
CCOc1cc(/C=C2/C(=O)ON=C2C)cc(Br)c1O | - | - | 45µM | 16µM | -
CCCCCCCCCC(=O)NO | . | . | -[12.7 µM] | . | -
CCOc1ccccc1CNC(=O)CCn1c(=O)c2cccn2c2ccc(F)cc21 | - | - | - | - | -
Cc1ccc(/C=N/n2c(-c3ccccc3)n[nH]c2=S)cc1 | - | 79µM | 1.1µM | - | ?
O=C(CN1CCCCCCC1)N/N=C/c1ccc(F)c(F)c1 | - | 3.2µM | ? | - | -
O=C(CN1CC(=O)Oc2ccccc21)NCc1ccco1 | - | -[11.4 µM] | ? | 44.7µM | -
COc1ccc(C(=O)Nc2ccc3c(c2)OCCO3)cc1 | - | - | - | - | -
Cc1ccc(-c2nnn(CC(=O)N(Cc3cccs3)C(C(=O)NC3CCCC3)c3ccncc3)n2)cc1 (stereo not given) | - | - | ? | - | -
SMILES | HP1b binding inh | JMJD2A Tudor inh | G9a inh | BAZ2B block | GLS inh
Cc1nc(NC(=O)c2ccccc2O)sc1C | - | - | - | - | -
Oc1[nH]c2ccccc2c1N=Nc1ccc(F)cc1 | - | - | ? | - | -
COc1ccc(-c2nc(-c3cccc(C)c3)nc(Cl)c2C#N)cc1 | . | . | 50µM | - | .
CC(C)Nc1nnc(SCC(=O)c2c(N)n(Cc3ccccc3)c(=O)n(C)c2=O)s1 | - | - | - | - | -
Clc1cncc(Cl)c1NNc1c2ccccc2nc2ccccc12 | - | ? | 1.26µM | ? | -
C#CCOCCOCCOCCNc1nc(N2CCN(C(=O)CCCCCCCCCCNC(=O)[C@H](CCCCN)n3cc(CCCC(=O)O)nn3)CC2)nc(N2CCN(C(=O)CCCCCCCCCCNC(=O)[C@H](CCCCN)n3cc(CCCC(=O)O)nn3)CC2)n1 | - | ? | -[2.33 µM] | - | -
COC(=O)[C@]12CCCCC=C1N(Cc1ccc(Cl)cc1Cl)C(=O)[C@H](CC(=O)N1CCC(c3ccccc3)CC1)C2 | . | . | . | . | -

Compound activity from PubChem BioAssay.
